Values without a mark were called inactive. Activity calls are given as the source filed them.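 Rule for the calls: active = thallium flux through the channel raised or lowered by more than 3 SD from vehicle-only wells, actives on both sides; inactive = the rest.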
What was measured:
Assay in all cases: BK channel mutant inhibitors and activators – cell-based, U2OS BacMam, thallium flux, beta subunits, selectivity assay, profiling panel (AID 1259406);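 note: initial slope of Thallos dye fluorescence rise after thallium is added; log ratio against the mean of 0.3% DMSO vehicle wells on the same plate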
[1] = tested on: F380Y; conditions: U2OS BacMam BK variants, at 30 µM
[2] = tested on: F380Y/beta1; conditions: U2OS BacMam BK variants, at 30 µM
[3] = tested on: F380Y/beta2Delta; conditions: U2OS BacMam BK variants, at 30 µM
[4] = tested on: F380Y/beta4; conditions: U2OS BacMam BK variants, at 30 µM
[5] = target: Calcium-activated potassium channel subunit alpha-1 (Homo sapiens) + Leucine-rich repeat-containing protein 26 (Homo sapiens) (UniProt Q12791+Q2I0M4); conditions: U2OS BacMam BK variants, F380Y/Slo1WT/gamma1, at 30 µM
[6] = tested on: R275C; conditions: U2OS BacMam BK variants, at 30 µM
[7] = tested on: R275C/beta1; conditions: U2OS BacMam BK variants, at 30 µM
[8] = tested on: R275C/beta2Delta; conditions: U2OS BacMam BK variants, at 30 µM
[9] = tested on: R275C/beta4; conditions: U2OS BacMam BK variants, at 30 µM
[10] = tested on: R275C/Slo1WT/beta2; conditions: U2OS BacMam BK variants, at 30 µM

Chain of Calcium-activated potassium channel subunit alpha-1 (Homo sapiens) + Leucine-rich repeat-containing protein 26 (Homo sapiens) (Q2I0M4 whole entry, looked up, one chain of several): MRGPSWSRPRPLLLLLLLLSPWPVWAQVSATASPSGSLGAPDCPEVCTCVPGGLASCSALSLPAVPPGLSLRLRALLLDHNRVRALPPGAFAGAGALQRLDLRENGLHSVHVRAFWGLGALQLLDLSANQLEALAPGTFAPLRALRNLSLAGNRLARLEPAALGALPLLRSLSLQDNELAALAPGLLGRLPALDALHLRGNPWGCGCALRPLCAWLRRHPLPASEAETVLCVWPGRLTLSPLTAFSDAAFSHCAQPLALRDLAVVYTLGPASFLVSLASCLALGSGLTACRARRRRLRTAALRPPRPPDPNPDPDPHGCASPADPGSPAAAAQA

Row | SMILES | log fold change Tl+ flux [1] | log fold change Tl+ flux [2] | log fold change Tl+ flux [3] | log fold change Tl+ flux [4] | log fold change Tl+ flux [5] | log fold change Tl+ flux [6] | log fold change Tl+ flux [7] | log fold change Tl+ flux [8] | log fold change Tl+ flux [9] | log fold change Tl+ flux [10]
1 | Cc1ccc(S(=O)(=O)Oc2c(Cc3ccccc3)c(=O)n(C)c3ccccc23)cc1 | -0.047 | -0.00429 | -0.0297 | 0.0237 | -0.018 | -0.0579 | -0.0357 | -0.0097 | -0.0625 | 0.0422
2 | CCOC(=O)c1ccc(OCC#Cc2ccc(C(F)(F)F)cn2)cc1 | -0.0256 | -0.0209 | -0.0279 | -0.0657 | -0.0262 | -0.0775 | -0.0424 | -0.0497 | -0.0346 | -0.0412
3 | Clc1cc(Cl)c(NN=Cc2cc(C#Cc3ccccc3)cs2)c(Cl)c1 | -0.0491 | 0.00923 | -0.0555 | 0.0192 | -0.0342 | -0.012 | 0.00694 | -0.0137 | 0.0367 | 0.0344
4 | N#CC(=Cc1cccs1)C(N)=O | 0.0135 | 0.00229 | 0.0332 | -0.0391 | -0.00699 | 0.00755 | -0.00113 | 0.0185 | 0.00837 | -0.0032
5 | O=C(NNC(=O)c1ccc2nonc2c1)c1cccc(C(F)(F)F)c1 | 0.0115 | 0.037 | 0.0509 | 0.00874 | -0.0024 | 0.0381 | 0.0483 | 0.036 | 0.0129 | -0.0326
6 | Cc1ccc(C)n1N(C)c1ccc([N+](=O)[O-])cn1 | -0.186 (active) | -0.0343 | -0.0717 | 0.0203 | -0.0125 | -0.0076 | -0.0949 | -0.0509 | 0.0498 | 0.00416
7 | CCCCCCCCCCCCSC(=S)Nc1ccc(Br)c(C)c1 | -0.0409 | -0.00527 | -0.0326 | -0.000986 | -0.031 | 0.0399 | 0.0206 | -0.028 | 0.0416 | 0.0211
8 | Cc1cc(NC(=O)Nc2nc(-c3ccc(C)c(Cl)c3)c(C)s2)c(C(F)(F)F)o1 | 0.0531 | 0.0378 | 0.0304 | -0.0149 | 0.0333 | 0.0173 | -0.0274 | 0.015 | 0.0593 | 0.0144
9 | O=S(=O)(Nc1ccccc1SCc1ccc2nonc2c1)c1cccs1 | -0.159 (active) | -0.065 | -0.0553 | -0.14 (active) | -0.142 (active) | -0.262 (active) | 0.0365 | -0.00587 | -0.0288 | -0.239 (active)
10 | O=C(Cn1ccc(C(F)(F)F)n1)c1ccc(Cl)cc1 | 0.0102 | 0.0189 | -0.0159 | 0.0229 | -0.00441 | 0.00925 | 0.0122 | -0.0132 | 0.0276 | 0.0269
11 | N#CC1=C(Nc2ccccc2Cl)SC(c2ccncc2)NC1=O (stereo not given) | -0.0226 | 0.0482 | 0.0198 | -0.00461 | 0.0291 | 0.0616 | 0.0544 | 0.0222 | 0.0286 | 0.0417
12 | CC(=O)Nc1ccc(OCC(=O)N2CCN(c3ncc(C(F)(F)F)cc3Cl)CC2)cc1 | 0.046 | 0.0214 | 0.00987 | 0.125 (active) | 0.039 | 0.0368 | 0.00256 | 0.0353 | 0.0246 | 0.0473
13 | Cc1nc(C)c(C(=O)O)c(-c2ccsc2)c1C(=O)O | 0.00149 | 0.0257 | -0.0103 | 0.0238 | 0.0233 | 0.0307 | 0.0388 | -0.00263 | 0.00868 | 0.0152

Reference: PubChem BioAssay
